# The supplement of paper PMC10849652
# Targets with a hit are over-represented here; the source holds about 8,800 in all. About 0.5% of all pairs of compound and target were hits. Unmarked numbers belong to inactive results.
# Compound: CC1=C(SC2=C1C(=N[C@H](C3=NN=C(N32)C)CC(=O)N)C4=CC=C(C=C4)Cl)C
# Experiment: log2 fold change, soluble protein after heating vs DMSO (PISA); higher = thermal stabilisation; K562 lysate, 10 uM; active = over 0.2 and 3.5 SD of the protein, either way, in both replicates (recomputed)
# Summary of the method: (§1)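 To prepare the extract, K562 pellets were dounce-homogenised in PBS pH 7.4 with 1 mM MgCl2, giving crude material at 1 mg/mL protein. This was treated with 10 μM compound for 30 min, then heated in aliquots for 3 min over 48°C-58°C before pooling and addition of NP-40 to 0.5% at 4°C. Centrifugation at 21,000xg for 90 min left soluble protein in the supernatant, which TMTpro 16plex LC-MS/MS quantified with equalised channel sums. Results are log-two fold changes in thermal stability compared with solvent controls, from duplicates.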
# Chain of UniProt P51790 (P51790 whole entry, looked up): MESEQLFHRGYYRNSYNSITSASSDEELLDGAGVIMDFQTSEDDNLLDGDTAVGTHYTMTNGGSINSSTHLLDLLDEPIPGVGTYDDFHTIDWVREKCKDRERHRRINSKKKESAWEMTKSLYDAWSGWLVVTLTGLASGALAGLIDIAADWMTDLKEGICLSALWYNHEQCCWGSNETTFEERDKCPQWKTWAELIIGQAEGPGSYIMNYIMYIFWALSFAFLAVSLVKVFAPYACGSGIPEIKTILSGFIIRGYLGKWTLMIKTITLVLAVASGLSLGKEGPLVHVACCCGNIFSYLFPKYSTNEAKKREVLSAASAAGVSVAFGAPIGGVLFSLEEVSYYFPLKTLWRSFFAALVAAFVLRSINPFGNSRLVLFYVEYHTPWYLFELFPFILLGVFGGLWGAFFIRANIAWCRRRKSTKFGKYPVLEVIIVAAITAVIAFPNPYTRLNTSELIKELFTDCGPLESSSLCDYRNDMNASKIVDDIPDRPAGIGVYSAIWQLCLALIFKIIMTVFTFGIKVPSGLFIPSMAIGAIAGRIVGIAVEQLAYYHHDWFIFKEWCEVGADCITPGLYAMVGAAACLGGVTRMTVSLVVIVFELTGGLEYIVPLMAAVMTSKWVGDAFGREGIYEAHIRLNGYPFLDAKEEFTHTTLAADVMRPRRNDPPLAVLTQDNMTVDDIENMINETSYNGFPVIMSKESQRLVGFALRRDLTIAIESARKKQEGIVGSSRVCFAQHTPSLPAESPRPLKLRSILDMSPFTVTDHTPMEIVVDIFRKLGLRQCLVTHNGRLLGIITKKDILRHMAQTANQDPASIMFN
# Chain of UniProt O15111 (O15111 whole entry, looked up): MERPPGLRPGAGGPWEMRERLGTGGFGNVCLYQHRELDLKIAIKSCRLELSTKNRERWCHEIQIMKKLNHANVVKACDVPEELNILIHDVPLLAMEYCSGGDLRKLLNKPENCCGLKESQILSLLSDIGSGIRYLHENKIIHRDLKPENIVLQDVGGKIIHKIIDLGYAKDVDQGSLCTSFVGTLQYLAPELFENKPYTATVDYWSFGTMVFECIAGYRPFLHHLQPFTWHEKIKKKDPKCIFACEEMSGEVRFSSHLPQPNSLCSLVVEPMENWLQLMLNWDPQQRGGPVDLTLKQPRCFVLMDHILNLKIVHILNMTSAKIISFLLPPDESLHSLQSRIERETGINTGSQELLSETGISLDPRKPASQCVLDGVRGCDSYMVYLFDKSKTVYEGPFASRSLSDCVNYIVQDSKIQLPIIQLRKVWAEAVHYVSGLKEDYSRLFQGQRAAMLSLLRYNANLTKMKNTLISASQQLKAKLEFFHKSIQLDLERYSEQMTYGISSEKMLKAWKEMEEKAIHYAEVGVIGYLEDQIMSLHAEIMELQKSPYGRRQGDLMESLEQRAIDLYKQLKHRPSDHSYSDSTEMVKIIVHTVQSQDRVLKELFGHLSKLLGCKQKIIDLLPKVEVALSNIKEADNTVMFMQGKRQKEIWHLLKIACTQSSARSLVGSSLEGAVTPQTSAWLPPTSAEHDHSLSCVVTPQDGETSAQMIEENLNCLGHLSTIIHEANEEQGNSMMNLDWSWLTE
# Chain of UniProt P67870 (P67870 whole entry, looked up): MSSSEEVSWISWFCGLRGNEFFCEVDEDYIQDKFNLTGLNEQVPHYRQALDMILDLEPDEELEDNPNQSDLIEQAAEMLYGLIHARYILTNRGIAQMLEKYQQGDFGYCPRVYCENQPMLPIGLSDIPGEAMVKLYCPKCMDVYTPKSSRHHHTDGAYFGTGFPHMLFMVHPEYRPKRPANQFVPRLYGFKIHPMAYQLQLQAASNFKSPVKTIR
# Chain of UniProt Q9BY43 (Q9BY43 whole entry, looked up): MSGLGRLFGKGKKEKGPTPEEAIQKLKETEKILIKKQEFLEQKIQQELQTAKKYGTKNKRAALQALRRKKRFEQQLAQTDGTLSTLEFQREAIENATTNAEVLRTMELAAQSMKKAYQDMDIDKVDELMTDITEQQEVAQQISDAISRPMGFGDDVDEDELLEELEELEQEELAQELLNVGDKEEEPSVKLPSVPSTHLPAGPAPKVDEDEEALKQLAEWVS
# Chain of UniProt P30622 (P30622 whole entry, looked up): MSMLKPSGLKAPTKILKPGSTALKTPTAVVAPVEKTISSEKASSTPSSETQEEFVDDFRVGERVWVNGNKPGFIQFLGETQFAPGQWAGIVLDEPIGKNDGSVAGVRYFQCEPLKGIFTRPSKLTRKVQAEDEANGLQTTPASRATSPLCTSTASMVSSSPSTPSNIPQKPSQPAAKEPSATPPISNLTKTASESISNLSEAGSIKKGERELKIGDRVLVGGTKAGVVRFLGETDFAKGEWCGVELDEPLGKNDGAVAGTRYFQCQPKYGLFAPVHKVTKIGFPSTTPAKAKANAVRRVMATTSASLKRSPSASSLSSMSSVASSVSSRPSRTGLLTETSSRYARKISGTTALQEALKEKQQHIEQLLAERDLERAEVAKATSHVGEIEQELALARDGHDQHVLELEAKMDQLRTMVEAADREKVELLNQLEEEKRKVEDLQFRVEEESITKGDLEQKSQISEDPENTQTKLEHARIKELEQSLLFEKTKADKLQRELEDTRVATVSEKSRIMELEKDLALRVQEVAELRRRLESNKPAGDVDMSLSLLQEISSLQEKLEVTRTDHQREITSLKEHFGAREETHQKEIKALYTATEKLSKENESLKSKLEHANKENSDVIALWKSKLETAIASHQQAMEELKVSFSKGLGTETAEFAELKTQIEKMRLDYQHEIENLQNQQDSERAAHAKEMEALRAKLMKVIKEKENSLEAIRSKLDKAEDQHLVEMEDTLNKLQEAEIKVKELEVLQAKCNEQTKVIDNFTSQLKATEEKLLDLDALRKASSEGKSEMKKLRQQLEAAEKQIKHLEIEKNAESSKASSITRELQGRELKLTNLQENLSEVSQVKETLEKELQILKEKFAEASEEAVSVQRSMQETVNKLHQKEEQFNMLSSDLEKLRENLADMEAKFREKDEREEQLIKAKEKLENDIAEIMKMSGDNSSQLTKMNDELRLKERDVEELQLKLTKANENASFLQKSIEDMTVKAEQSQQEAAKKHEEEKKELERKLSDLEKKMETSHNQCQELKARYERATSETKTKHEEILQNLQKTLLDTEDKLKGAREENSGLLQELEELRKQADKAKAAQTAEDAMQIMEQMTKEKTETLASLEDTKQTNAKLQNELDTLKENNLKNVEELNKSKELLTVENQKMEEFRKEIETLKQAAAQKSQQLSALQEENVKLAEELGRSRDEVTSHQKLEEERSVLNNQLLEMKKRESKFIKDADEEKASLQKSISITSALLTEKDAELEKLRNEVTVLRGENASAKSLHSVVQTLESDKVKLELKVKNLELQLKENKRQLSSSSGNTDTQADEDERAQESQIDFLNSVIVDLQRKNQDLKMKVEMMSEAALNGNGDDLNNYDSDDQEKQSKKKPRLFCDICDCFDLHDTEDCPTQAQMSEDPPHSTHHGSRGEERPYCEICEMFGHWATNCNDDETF
# Chain of UniProt P57737 (P57737 whole entry, looked up): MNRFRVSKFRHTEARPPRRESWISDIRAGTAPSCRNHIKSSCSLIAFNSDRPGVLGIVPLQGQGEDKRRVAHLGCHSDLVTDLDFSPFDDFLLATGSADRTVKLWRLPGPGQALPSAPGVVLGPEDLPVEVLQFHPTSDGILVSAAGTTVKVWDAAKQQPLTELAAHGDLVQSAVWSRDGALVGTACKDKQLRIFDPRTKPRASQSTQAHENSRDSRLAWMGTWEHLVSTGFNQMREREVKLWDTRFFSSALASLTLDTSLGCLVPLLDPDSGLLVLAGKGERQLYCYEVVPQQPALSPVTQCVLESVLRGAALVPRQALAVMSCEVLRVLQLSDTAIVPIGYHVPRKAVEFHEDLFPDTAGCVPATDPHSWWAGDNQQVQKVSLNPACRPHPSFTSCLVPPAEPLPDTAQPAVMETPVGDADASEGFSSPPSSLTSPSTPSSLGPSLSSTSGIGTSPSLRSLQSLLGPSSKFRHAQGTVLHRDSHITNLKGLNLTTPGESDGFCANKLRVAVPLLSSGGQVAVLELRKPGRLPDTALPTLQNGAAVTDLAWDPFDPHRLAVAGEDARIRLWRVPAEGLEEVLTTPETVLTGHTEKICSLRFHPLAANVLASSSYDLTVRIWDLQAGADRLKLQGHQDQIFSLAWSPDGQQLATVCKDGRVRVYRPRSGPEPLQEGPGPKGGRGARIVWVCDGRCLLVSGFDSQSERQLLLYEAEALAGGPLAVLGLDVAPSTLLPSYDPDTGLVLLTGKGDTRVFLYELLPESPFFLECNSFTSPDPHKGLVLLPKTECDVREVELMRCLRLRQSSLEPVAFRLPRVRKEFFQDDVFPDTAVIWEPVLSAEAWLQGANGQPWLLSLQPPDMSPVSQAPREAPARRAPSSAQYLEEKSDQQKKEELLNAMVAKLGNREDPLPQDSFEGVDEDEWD
# Chain of UniProt Q9BW66 (Q9BW66 whole entry, looked up): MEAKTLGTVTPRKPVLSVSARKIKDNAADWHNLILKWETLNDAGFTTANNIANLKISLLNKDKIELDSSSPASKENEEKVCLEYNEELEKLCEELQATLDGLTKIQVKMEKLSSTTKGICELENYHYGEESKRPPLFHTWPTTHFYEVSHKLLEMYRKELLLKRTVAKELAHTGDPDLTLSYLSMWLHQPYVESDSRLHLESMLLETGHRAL
# Chain of UniProt Q9UBM7 (Q9UBM7 whole entry, looked up): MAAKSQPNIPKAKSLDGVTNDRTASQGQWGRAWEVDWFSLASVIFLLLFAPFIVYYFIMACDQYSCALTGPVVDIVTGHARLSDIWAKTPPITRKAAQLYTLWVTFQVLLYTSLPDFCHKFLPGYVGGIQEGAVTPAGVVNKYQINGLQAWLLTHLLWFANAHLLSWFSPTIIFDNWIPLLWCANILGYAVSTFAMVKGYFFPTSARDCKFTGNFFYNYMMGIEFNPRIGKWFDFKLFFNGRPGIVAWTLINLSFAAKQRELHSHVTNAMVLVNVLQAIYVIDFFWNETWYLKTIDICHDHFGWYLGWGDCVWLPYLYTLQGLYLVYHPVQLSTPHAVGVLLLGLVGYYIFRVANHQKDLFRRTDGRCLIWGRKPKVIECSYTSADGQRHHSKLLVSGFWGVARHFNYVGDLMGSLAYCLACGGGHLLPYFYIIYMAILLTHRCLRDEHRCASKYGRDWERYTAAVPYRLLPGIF
row,Target,log2 fold change
1,CNOT2 (UniProt Q9NZN8),-0.016
2,CLUH (UniProt O75153),0.008
3,DENND6A (UniProt Q8IWF6),-0.008
4,CSNK2B (UniProt P67870),0.024
5,CORO7 isoform 3 (UniProt P57737),-0.006
6,CHMP4A isoform 2 (UniProt Q9BY43),-0.009
7,CINP isoform 3 (UniProt Q9BW66),-0.042
8,CLCN3 (UniProt P51790),0.014
9,CHUK (UniProt O15111),0.032
10,CSTF2 (UniProt P33240),0.021
11,CLIP1 isoform 1 (UniProt P30622),-0.008

# Compound: CC1=C2C(=CC=C1)N=C(N(C2=O)C3=CC=CC=C3C)CN4C=NC5=C(N=CN=C54)N
# Experiment: as above
# Summary of the method: as §1
row,Target,log2 fold change
1,COX20 isoform 2 (UniProt Q5RI15),-0.092
2,CTNNBL1 (UniProt Q8WYA6),0.004
3,CYP24A1 (UniProt Q07973),0.096
4,DLGAP5 (UniProt Q15398),0.009
5,DOCK8 (UniProt Q8NF50),0.013
6,DBF4 (UniProt Q9UBU7),0.071
7,CORO1A (UniProt P31146),0.004
8,CLASP1 (UniProt Q7Z460),0.022
9,DFFB (UniProt O76075),0.061
10,CLPTM1L (UniProt Q96KA5),0.04
11,COL6A5 (UniProt A8TX70),0.089
12,CLP1 (UniProt Q92989),-0.023
13,DHCR7 (UniProt Q9UBM7),-0.031
14,COG3 (UniProt Q96JB2),0.016
15,CNTN4 (UniProt Q8IWV2),0.105
16,CIAO2A (UniProt Q9H5X1),0.023
17,DAZAP1 (UniProt Q96EP5),0.005

row,Target,log2 fold change
1,CSNK2A2 (UniProt P19784),-0.213
2,DCP1A (UniProt Q9NPI6),0.025
3,CLIC2 (UniProt O15247),0
4,CSTB (UniProt P04080),-0.032
5,CSNK1D (UniProt P48730),-0.127
6,CKAP2 (UniProt Q8WWK9),0.001
7,CNOT2 (UniProt Q9NZN8),-0.019
8,CLUH (UniProt O75153),0.021
9,DENND6A (UniProt Q8IWF6),-0.026
10,CSNK2B (UniProt P67870),-0.068
11,CORO7 isoform 3 (UniProt P57737),0.033
12,CHMP4A isoform 2 (UniProt Q9BY43),0.007
13,CINP isoform 3 (UniProt Q9BW66),0.039
14,CLCN3 (UniProt P51790),0.061
15,CHUK (UniProt O15111),0
16,CSTF2 (UniProt P33240),0.055
17,CLIP1 isoform 1 (UniProt P30622),-0.002

# Compound: Cc1sc2c(c1C)C(c1ccc(Cl)cc1)=N[C@@H](CC(=O)OC(C)(C)C)c1nnc(C)n1-2
# Experiment: as above
# Summary of the method: as §1
row,Target,log2 fold change
1,COX20 isoform 2 (UniProt Q5RI15),0.001
2,CTNNBL1 (UniProt Q8WYA6),-0.087
3,CYP24A1 (UniProt Q07973),-0.136
4,DLGAP5 (UniProt Q15398),-0.036
5,DOCK8 (UniProt Q8NF50),0.005
6,DBF4 (UniProt Q9UBU7),0.113
7,CORO1A (UniProt P31146),0.078
8,CLASP1 (UniProt Q7Z460),-0.026
9,DFFB (UniProt O76075),-0.032
10,CLPTM1L (UniProt Q96KA5),-0.02
11,COL6A5 (UniProt A8TX70),-0.061
12,CLP1 (UniProt Q92989),0.026
13,DHCR7 (UniProt Q9UBM7),-0.045
14,COG3 (UniProt Q96JB2),0.033
15,CIAO2A (UniProt Q9H5X1),-0.032
16,DAZAP1 (UniProt Q96EP5),0.088
17,CSNK2A2 (UniProt P19784),0.038

row,Target,log2 fold change
1,DCP1A (UniProt Q9NPI6),0.018
2,CLIC2 (UniProt O15247),0.017
3,CSTB (UniProt P04080),-0.071
4,CSNK1D (UniProt P48730),-0.026
5,CKAP2 (UniProt Q8WWK9),-0.003
6,CNOT2 (UniProt Q9NZN8),-0.004
7,CLUH (UniProt O75153),-0.02
8,DENND6A (UniProt Q8IWF6),0.039
9,CSNK2B (UniProt P67870),0.03
10,CORO7 isoform 3 (UniProt P57737),0.018
11,CHMP4A isoform 2 (UniProt Q9BY43),-0.022
12,CINP isoform 3 (UniProt Q9BW66),-0.157
13,CLCN3 (UniProt P51790),0.063
14,CHUK (UniProt O15111),-0.026
15,CSTF2 (UniProt P33240),-0.032
16,CLIP1 isoform 1 (UniProt P30622),-0.028
